Measured values as given in the supplement of paper PMC6555819.

Experiments:
Assay in all cases: PBM binding z-score (relative to random genomic background probes); higher = stronger binding; sequences stand for … in GC…GCGATTGACAGCGTAGAATGAAGG
[1] = test system: FXR:RXRa (NR concentration 270 nM, RXRa partner concentration 90 nM)
In short: (§1)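 Regression normalization was applied to scanned fluorescence from custom Agilent 4×180K protein-binding microarrays. Before scanning, arrays were incubated 1 h with ligand-free nuclear receptor dimers, and binding was detected with antibodies against each partner (one per run). Binding z-scores use the random background probes as reference.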

[2] = test system: LXRa:RXRa (NR concentration 270 nM, RXRa partner concentration 90 nM)
In short: as §1

[3] = test system: LXRa homodimer (NR concentration 270 nM)
In short: as §1

[4] = test system: LXRb:RXRa (NR concentration 270 nM, RXRa partner concentration 90 nM)
In short: as §1

[5] = test system: LXRb homodimer (NR concentration 270 nM)
In short: as §1

[6] = test system: PPARa:RXRa (NR concentration 270 nM, RXRa partner concentration 90 nM)
In short: as §1

[7] = test system: PPARg:RXRa (NR concentration 180 nM, RXRa partner concentration 90 nM)
In short: as §1

[8] = test system: PPARg:RXRa 270nM:90nM, anti-RXR (NR concentration 270 nM, RXRa partner concentration 90 nM)
In short: as §1

[9] = test system: PPARg:RXRa 30nM:10nM, anti-RXR (NR concentration 30 nM, RXRa partner concentration 10 nM)
In short: as §1

[10] = test system: PPARg:RXRa 90nM:30nM, anti-RXR (NR concentration 90 nM, RXRa partner concentration 30 nM)
In short: as §1

[11] = test system: PPARg:RXRa DBDmut IVT, anti-RXR (DBD mutation: RXRa K156A/R161A, NR concentration 270 nM, RXRa partner concentration 90 nM)
In short: as §1

[12] = test system: PPARg:RXRa IVT, anti-PPARg (NR concentration 270 nM, RXRa partner concentration 90 nM)
In short: as §1

[13] = test system: PPARg DBDmut IVT, anti-PPARg (DBD mutation: PPARg1 K132A/R137A, NR concentration 270 nM)
In short: as §1

[14] = test system: PPARg homodimer (NR concentration 180 nM)
In short: as §1

[15] = test system: PXR:RXRa (NR concentration 270 nM, RXRa partner concentration 90 nM)
In short: as §1

[16] = test system: PXR homodimer (NR concentration 270 nM)
In short: as §1

[17] = test system: RARa:RXR (NR concentration 270 nM, RXRa partner concentration 90 nM)
In short: as §1

[18] = test system: RARa homodimer (NR concentration 270 nM)
In short: as §1

[19] = test system: RARb:RXRa (NR concentration 270 nM, RXRa partner concentration 90 nM)
In short: as §1

Sequence | PBM binding z-score [1] | PBM binding z-score [2] | PBM binding z-score [3] | PBM binding z-score [4] | PBM binding z-score [5] | PBM binding z-score [6] | PBM binding z-score [7] | PBM binding z-score [8] | PBM binding z-score [9] | PBM binding z-score [10] | PBM binding z-score [11] | PBM binding z-score [12] | PBM binding z-score [13] | PBM binding z-score [14] | PBM binding z-score [15] | PBM binding z-score [16] | PBM binding z-score [17] | PBM binding z-score [18] | PBM binding z-score [19]
CGAACTAGTTCAAAGGACAGTGAAAGGCGACGTA | -0.112 | -0.0127 | -0.428 | -0.231 | -0.842 | 1.62 | 2.23 | 3.51 | 1.75 | 3.25 | 0.0129 | 0.499 | -0.185 | 0.158 | 0.27 | 0.322 | 0.253 | 0.148 | 1.91
CGAACTATGTCACCAGGACAGTGAAGAGGTTGGA | 0.32 | 0.0175 | -0.0452 | -0.257 | -0.182 | 1.17 | 1.5 | 1.26 | 0.318 | 0.775 | 4.52 | 3.71 | 0.886 | 0.475 | -0.0276 | -0.042 | 0.322 | 0.192 | 0.847
CGAACTAGGTCACCAGGACAGAGAAGAGGTTGGA | 4.19 | 2.59 | 0.117 | 1.71 | -0.205 | 5.15 | 8.52 | 7.02 | 4.71 | 6.65 | 8.29 | 8.26 | 0.828 | 2.46 | 1.55 | 0.0837 | 2.56 | 0.391 | 4.22
CGAACTAGGTCAAAGGACAGTGACAGGCGACGTA | 4.22 | 2.82 | 0.19 | 1.88 | -0.493 | 5.56 | 10.5 | 8.72 | 8.9 | 9.48 | 8.32 | 8.4 | 1.51 | 1.78 | 1.3 | 0.0588 | 2.47 | 0.339 | 4.01
